Measurements from the supplement of paper PMC6555819.

system: VDR:RXRa (NR concentration 270 nM, RXRa partner concentration 90 nM); test: PBM binding z-score (relative to random genomic background probes); higher = stronger binding; sequences stand for … in GC…GCGATTGACAGCGTAGAATGAAGG
Description: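 Protein-binding microarray (Agilent 4x180K custom design, double-stranded 60-nt probes: 5' GC cap, 34-nt variable region, 24-nt constant primer region; full probe sequence given). Purified or IVT nuclear receptor:RXRα heterodimers (3:1 NR:RXRα, mostly 270:90 nM) or homodimers were incubated for 1 h in PBS with 2% milk and no ligand, then detected with Alexa488 antibodies. Fluorescence from o1-orientation probes (~5 replicates averaged) was converted to z-scores against 500 random hg19 background probes. Variable regions are seed direct-repeat (DR0–DR5) sites, all their single-nucleotide variants and half-site ablations.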

Sequence | PBM binding z-score
GCTATTAGTTGAAAGGGCAATCGAATGATTCTCG | 0.219
TAGTCTAGGTCATGGGCCAGTATACCACGCGAAC | 2.13
GATACTGGGTCAGCTAGAGGCCAGAGTATGGAAA | 0.938
CAGACTAGGTCACAGAGGTCAAAGTCCGTGCGTA | 7.98
GCTATTAGTTGAAAGGGCAACCCAATGATTCTCG | 0.662
ACTTACGGGTCAACGAGGTTAAAGCACGCGTATA | 7.52
TCGAGTAGGTTTGTCGGGGCATTCAGCCAACATA | 0.467
GCTTGTAGATCAAGGGTAAGAAAGACTAAGCTAA | -0.559
TGATATAGGTAAACAGGTGAAAGTCCGTAAGTTA | 0.405
CCAGACGGGTGAGAAGGTAACTCAGCCTCGATTA | -0.516
CCTTACCGGTCACTGACAGGTTATAGCATTTGGA | 0.869
CGAACTATGTCAGAACAGGACAGTGAAGGATGAT | -0.317
GCGACTGGGGCATCAGCAGGTTACGATAACTTAA | 0.0769
CTCGAAAGGTCGGTTGATGTGAGTATACGGATAA | 1.17
TCATATAGGCAAACAGGTGAAAGTCCGTAAGTTA | 0.719
TGTCAAAGTTCAAAGGCAACGTAAGTATCCACAC | 4.26
CTCAAAAGGTCGTGCTCAGGTGAGTATACCAAAC | 3.5
AGAACGAGGGCAATGAGTTGATGGCACGGGTGGC | 4.7
AGAACGAGGGCACGCTGAGTTGATGGCAGAGTAG | 1.86
CCGAGTAGATTATGGGGCATTCAGGCAACGGTGA | -0.214

Sequence | PBM binding z-score
ATCGAAGGGTCGAGGTGAGTATAGAGAAAGGGAA | 1.37
TATACAGGGTCAAAGGCCAGCGTACGAATGTCGA | 4.73
CAAACTAGGTCACAGAGGCCAAAGTCCGTGCGTA | 6.5
TTACCAAGGTGAAGGTCGGTGATCCCTCTGTAGA | 0.428
ATCTCTAGGTACAGTTCAGTGAAAGATCGATAGA | 1.12
TCTGCTAGGTCAACGAGGGTCAGCTAATCTGCTA | 5.1
CGAACTAGGTCATTGGCAGGACAGTGAATAGTAA | 2.07
CCTTACGGGTCACGAGGTTATGGCACGACGAGCG | 4.99
ACTTACGGGTTAACGAGGTTATAGCACGCGTATA | 6.31
TTTCCAAGGTGAGCTGAGGTCGTTGATCCAACTC | 4.12
CAAACTAGGTCACGAAAGTTCAAAGTCGAATGAC | 7.01
TGAATGAGGTTATAAGCTCAGGGAACGTTGCAAA | 0.693
GCTGCTAGGTCTGGTTGGTCAGCTAACGGGTACG | -0.816
AGAATGAGGTTATAAAGATCAGGGAATTGCGGTC | 1.27
CAAACTAGGTCAAGGTCATAGTCGGTTTGTGCCA | 5.01
ATCGATAGGTCGACGAGGTGAGTATACACCGTTT | 2.96
CCGAGTGGGGCAGAAAGGTTACCATACCATCCGG | 0.759
TCTTGTAGACCAATAGAGGTTAAGAAAGTGCGCT | 1.82
CCTAGATGGTCAAGGTCACACACGCTATAGGTAC | 4.15
AGAACGAGGGCATTGAGTTGATAGCACGGGTGGC | 5.24
